Activity calls are given as the source filed them. Rule as the data show it, unless noted: active = inhibition above about 36%; inactive = the rest.

One test has as its system transactivating tegument protein VP16 (Human herpesvirus 1). Put plainly: compounds suppressing VP16-driven luciferase signal – cell-based, luminescence, single concentration, counter-screen for SRC2 inhibitor project (AID 652007). The following applies: cell-based VP16 transactivation luciferase reporter, at 8.9 µM, hits give high values.
As for `CCOC(=O)c1ccc(-c2ccc(N3C(c4ccsc4)=Cc4ccc(F)cc4C3c3c[nH]c4ccc(C#N)cc34)cc2)cc1F` (stereo not given), the inhibition (usually the relative decrease from the control value, in per cent) was -3.42% (inactive).
Take `CN1CCN(/N=C/c2ccc(N(c3ccccc3)c3ccccc3)cc2)CC1`: the inhibition was 2.36% (inactive).
On to `CCOC(=O)C1CCN(C(=O)CCc2c(C)nc3cc(-c4ccccc4)nn3c2C)CC1`, for which the inhibition was -24.4% (inactive).
For the compound `CC(C)OC(=O)c1ccc(NCc2cc(O)ccc2O)cc1Cl`, the inhibition is 19.4% (inactive).
Regarding `CCCCSc1nc(C)cc(SCC(=O)N/N=C/c2cccc(OC)c2O)n1`, the inhibition is -16.2% (inactive).
Turning to `Cc1cc(C(=O)C(C)OC(=O)c2ccc(NC(=O)CC#N)cc2)c(C)n1-c1ccccc1` (stereo not given), the inhibition is -36% (inactive).
For the compound `CCCN1C(=O)C2C(C(=O)Nc3cccc(OC)c3)C3C=CC2(O3)C1C(=O)NC1CCCCC1` (stereo not given), the inhibition is -13.7% (inactive).
Regarding `O=C(NCCS(=O)(=O)N1CCN(c2ccc(F)cc2)CC1)c1ccc(Br)o1`, the inhibition is -22.6% (inactive).
For `CC(C)(CO)CNC(=O)CCc1nnc(-c2ccc(-c3ccccc3)cc2)o1`, the inhibition is 0.83% (inactive).
Turning to `COc1ccc2nc(Sc3c([N+](=O)[O-])nc(C)n3Cc3ccccc3)[nH]c2c1`, the inhibition is 13.1% (inactive).
`Oc1cccc(C(Nc2nccs2)c2ccc3cccnc3c2O)c1` (stereo not given): the inhibition is -15.2% (inactive).
In the case of `CC(C)(C)c1ccc(-c2n[nH]c(=S)n2C2CCCC2)cc1`, the inhibition was 1.72% (inactive).
Regarding `O=C(COC(=O)c1cc(S(=O)(=O)N2CCOCC2)ccc1F)NCc1ccc2c(c1)OCO2`, the inhibition is -10.1% (inactive).
In the case of `CCOC(=O)c1c(C)[nH]c(C)c1C(=O)COC(=O)c1ccccc1O`, the inhibition was 2.18% (inactive).
Still for that read-out and setting: next, `CCC(NC(=O)CCc1c(C)c2cc3c4c(oc3cc2oc1=O)CCCC4)C(=O)O` (stereo not given): 38.3% (active); `O=C(Cc1ccc(-c2ccccc2)cc1)NNC(=S)NCc1ccco1`: -22.3% (inactive); `CC(=O)Nc1cccc(NC(=O)CSc2nc(C3CC3)nc3ccccc23)c1`: -2.73% (inactive).
Regarding `O=C(O)CCCCCCCCCCC1CCC(O)C1O` (stereo not given), the inhibition is 20.8% (inactive).
Consider `Cc1cccc(NC(=O)Nc2ccc(Cl)c(Cl)c2)n1`, for which the inhibition was -83.6% (inactive).
Regarding `NCCCCCc1nnc(SCc2ccccc2Cl)o1`, the inhibition was 48.5% (active).
As for `CC1CCc2c(sc3nc(CSc4ncn[nH]4)[nH]c(=O)c23)C1` (stereo not given), the inhibition was 33% (inactive).
Still for that read-out and setting: next, `CC(C)(C)c1ccc(OCCC(=O)OCC(=O)NC2CC2)cc1`: 23.8% (inactive).
Still for that read-out and setting: to `CCC(C)c1ccc(C(C)NC(=S)NC2CCCCC2)cc1` (stereo not given) belongs -0.76% (inactive).
As to `Cc1sc(NC(=O)CSc2nnnn2C(C)C)c(C#N)c1C`, the inhibition was 2.68% (inactive).
The same measure, in the same setting: next, `Cc1cccc(C)c1NC(=O)CN1CCN(C/C=C/c2ccccc2)CC1`: -15.1% (inactive); `Cc1cc(=O)n2c3c(c4c(cc13)c(CN(C)C)cc(=O)n4C)OC2`: 2.33% (inactive).
Still for that read-out and setting: next, `COc1cccc(CNC(=O)C2CCN(S(=O)(=O)c3ccc(F)cc3)CC2)c1`: 16.3% (inactive).
Turning to `NC(=O)c1ccsc1NC(=O)COC(=O)c1ccc([N+](=O)[O-])o1`, the inhibition was -4.1% (inactive).
On to `O=C(NC(c1ccc(F)cc1)c1ccc2ccccc2n1)C1CCN(CCOc2ccc(F)cc2)CC1` (stereo not given), for which the inhibition is -1.57% (inactive).
`CCOC(=O)[C@H]1[C@H]2COc3ccc(Br)cc3[C@@H]2N2C(=O)CN(Cc3ccco3)C(=O)[C@@]12C`: the inhibition is 0.08% (inactive).
As for `CCOC(=O)C(=Cc1ccc(-n2cncn2)cc1)C(=O)OCC`, the inhibition is 15.5% (inactive).
As to `CCCCN1CC(COCc2ccccc2)Oc2cccc(NCc3cc(OC)c(OC)c(OC)c3)c2S1(=O)=O` (stereo not given), the inhibition was -12.2% (inactive).
On the same count and under the same terms, to `CC(C)CCn1cnc2c(sc3nc4c(cc32)CSC(C)(C)C4)c1=O` belongs -42.3% (inactive); to `Cc1ccc(-c2c3c(nc4sc(C(N)=O)c(N)c24)CCC3)cc1`, 1.89% (inactive); to `O=[N+]([O-])c1ccc(Oc2ccc(F)cc2Br)c2ccncc12`, 7.49% (inactive).
Consider `COc1cc(/C=N/NC(=O)c2ccc(COc3cc(C)ccc3C(C)C)cc2)cc(OC)c1O`, for which the inhibition is -2.59% (inactive).
With `COc1ccccc1CNS(=O)(=O)c1ccc(-c2cc(C)no2)cc1`, the inhibition is -13% (inactive).
In the case of `CCOc1ccc(-c2nc(CSCC(=O)NC3CCN(Cc4ccccc4)CC3)c(C)o2)cc1`, the inhibition was 8.65% (inactive).
Turning to `COC(=O)c1cc(=O)n(-c2ccccc2)c(=Nc2ccccc2)s1`, the inhibition was 8.44% (inactive).
On to `CCC(=O)Nc1ccc2c(c1)C(=O)N(C)[C@@H]1CC[C@@H](CC(=O)NCc3ccc(OC)cc3)O[C@H]1CO2`, for which the inhibition is -18.1% (inactive).

The target in another test is Nuclear receptor coactivator 2 (Homo sapiens) (UniProt Q15596). Put plainly: inhibition of GAL4-SRC2 driven luciferase expression – cell-based, luminescence, HEK293, triplicate, confirmation (AID 652008;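 active = mean inhibition above 46.5%, the solvent-only control mean plus 3 SD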;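 also: 0% = DMSO-treated cells and 100% = Gossypol at 36 µM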). The following applies: HEK293 GAL4-SRC2 luciferase reporter, at 8.9 µM, hits give high values.
Chain of Nuclear receptor coactivator 2 (Homo sapiens) (Q15596 whole entry, looked up, the tested form may be a part): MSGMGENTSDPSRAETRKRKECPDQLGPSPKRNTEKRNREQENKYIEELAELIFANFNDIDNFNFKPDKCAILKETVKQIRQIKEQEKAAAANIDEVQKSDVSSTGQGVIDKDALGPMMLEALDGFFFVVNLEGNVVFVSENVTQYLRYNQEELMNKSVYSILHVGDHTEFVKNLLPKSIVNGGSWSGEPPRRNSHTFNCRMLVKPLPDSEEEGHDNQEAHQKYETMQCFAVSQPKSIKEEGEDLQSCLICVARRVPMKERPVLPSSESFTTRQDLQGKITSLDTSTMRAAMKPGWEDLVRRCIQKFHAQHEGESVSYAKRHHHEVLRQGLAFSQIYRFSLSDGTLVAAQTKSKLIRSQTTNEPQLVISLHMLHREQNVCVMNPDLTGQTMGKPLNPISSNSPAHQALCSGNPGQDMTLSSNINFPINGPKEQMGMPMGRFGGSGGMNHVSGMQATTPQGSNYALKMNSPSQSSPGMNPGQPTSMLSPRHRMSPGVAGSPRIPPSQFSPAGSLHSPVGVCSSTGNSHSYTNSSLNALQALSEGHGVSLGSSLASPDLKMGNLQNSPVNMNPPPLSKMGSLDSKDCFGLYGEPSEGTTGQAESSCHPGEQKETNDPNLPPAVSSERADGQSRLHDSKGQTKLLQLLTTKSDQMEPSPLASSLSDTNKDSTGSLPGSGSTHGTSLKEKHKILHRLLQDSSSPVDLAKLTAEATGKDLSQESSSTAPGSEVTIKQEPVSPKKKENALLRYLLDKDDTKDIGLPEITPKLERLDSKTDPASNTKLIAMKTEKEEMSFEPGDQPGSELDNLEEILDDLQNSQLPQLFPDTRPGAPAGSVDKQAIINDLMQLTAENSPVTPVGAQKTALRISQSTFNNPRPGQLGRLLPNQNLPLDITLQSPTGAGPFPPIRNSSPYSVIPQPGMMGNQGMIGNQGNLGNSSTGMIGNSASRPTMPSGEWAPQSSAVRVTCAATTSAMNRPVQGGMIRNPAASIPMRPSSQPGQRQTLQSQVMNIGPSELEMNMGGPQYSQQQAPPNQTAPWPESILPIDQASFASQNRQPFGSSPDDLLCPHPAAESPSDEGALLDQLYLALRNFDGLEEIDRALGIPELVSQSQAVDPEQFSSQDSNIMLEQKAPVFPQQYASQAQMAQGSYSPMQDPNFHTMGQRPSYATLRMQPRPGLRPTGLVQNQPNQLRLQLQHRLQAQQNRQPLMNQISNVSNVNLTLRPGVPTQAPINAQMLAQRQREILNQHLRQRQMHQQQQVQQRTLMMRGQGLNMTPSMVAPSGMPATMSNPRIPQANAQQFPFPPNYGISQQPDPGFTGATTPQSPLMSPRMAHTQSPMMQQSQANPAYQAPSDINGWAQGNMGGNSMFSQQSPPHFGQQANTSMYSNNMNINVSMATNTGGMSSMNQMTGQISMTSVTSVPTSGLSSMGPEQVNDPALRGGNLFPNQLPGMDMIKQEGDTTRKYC
As to `CCOC(=O)c1ccc(-c2ccc(N3C(c4ccsc4)=Cc4ccc(F)cc4C3c3c[nH]c4ccc(C#N)cc34)cc2)cc1F` (stereo not given), the inhibition was 33.6% (inactive).
With `CN1CCN(/N=C/c2ccc(N(c3ccccc3)c3ccccc3)cc2)CC1`, the inhibition is 27.4% (inactive).
Same read-out and setting: next, `CCOC(=O)C1CCN(C(=O)CCc2c(C)nc3cc(-c4ccccc4)nn3c2C)CC1`: 48.5% (active); `CC(C)OC(=O)c1ccc(NCc2cc(O)ccc2O)cc1Cl`: 89.1% (active); `CCCCSc1nc(C)cc(SCC(=O)N/N=C/c2cccc(OC)c2O)n1`: 22.5% (inactive).
Turning to `Cc1cc(C(=O)C(C)OC(=O)c2ccc(NC(=O)CC#N)cc2)c(C)n1-c1ccccc1` (stereo not given), the inhibition was 26.3% (inactive).
Regarding `CCCN1C(=O)C2C(C(=O)Nc3cccc(OC)c3)C3C=CC2(O3)C1C(=O)NC1CCCCC1` (stereo not given), the inhibition is -16.6% (inactive).
`O=C(NCCS(=O)(=O)N1CCN(c2ccc(F)cc2)CC1)c1ccc(Br)o1`: the inhibition is -4.89% (inactive).
With `CC(C)(CO)CNC(=O)CCc1nnc(-c2ccc(-c3ccccc3)cc2)o1`, the inhibition is -13.5% (inactive).
Same read-out and setting: to `COc1ccc2nc(Sc3c([N+](=O)[O-])nc(C)n3Cc3ccccc3)[nH]c2c1` belongs 37.8% (inactive).
For `Oc1cccc(C(Nc2nccs2)c2ccc3cccnc3c2O)c1` (stereo not given), the inhibition is 7.61% (inactive).
On to `CC(C)(C)c1ccc(-c2n[nH]c(=S)n2C2CCCC2)cc1`, for which the inhibition is 3.48% (inactive).
On to `O=C(COC(=O)c1cc(S(=O)(=O)N2CCOCC2)ccc1F)NCc1ccc2c(c1)OCO2`, for which the inhibition was -5.62% (inactive).
On the same count and under the same terms, to `CCOC(=O)c1c(C)[nH]c(C)c1C(=O)COC(=O)c1ccccc1O` belongs 20.3% (inactive); to `CCC(NC(=O)CCc1c(C)c2cc3c4c(oc3cc2oc1=O)CCCC4)C(=O)O` (stereo not given), 70.3% (active).
Take `O=C(Cc1ccc(-c2ccccc2)cc1)NNC(=S)NCc1ccco1`: the inhibition was -9.18% (inactive).
Same read-out and setting: to `CC(=O)Nc1cccc(NC(=O)CSc2nc(C3CC3)nc3ccccc23)c1` belongs 27.2% (inactive).
The same measure, in the same setting: to `O=C(O)CCCCCCCCCCC1CCC(O)C1O` (stereo not given) belongs 65.3% (active); to `Cc1cccc(NC(=O)Nc2ccc(Cl)c(Cl)c2)n1`, -16.7% (inactive); to `NCCCCCc1nnc(SCc2ccccc2Cl)o1`, 53.5% (active).
Regarding `CC1CCc2c(sc3nc(CSc4ncn[nH]4)[nH]c(=O)c23)C1` (stereo not given), the inhibition is 35.2% (inactive).
As to `CC(C)(C)c1ccc(OCCC(=O)OCC(=O)NC2CC2)cc1`, the inhibition was 2.38% (inactive).
As to `CCC(C)c1ccc(C(C)NC(=S)NC2CCCCC2)cc1` (stereo not given), the inhibition was 22.8% (inactive).
For the compound `Cc1sc(NC(=O)CSc2nnnn2C(C)C)c(C#N)c1C`, the inhibition is -4.47% (inactive).
Consider `Cc1cccc(C)c1NC(=O)CN1CCN(C/C=C/c2ccccc2)CC1`, for which the inhibition was -3.36% (inactive).
With `Cc1cc(=O)n2c3c(c4c(cc13)c(CN(C)C)cc(=O)n4C)OC2`, the inhibition was -129% (inactive).
Turning to `COc1cccc(CNC(=O)C2CCN(S(=O)(=O)c3ccc(F)cc3)CC2)c1`, the inhibition is -10.1% (inactive).
Turning to `NC(=O)c1ccsc1NC(=O)COC(=O)c1ccc([N+](=O)[O-])o1`, the inhibition is -22.5% (inactive).
With `O=C(NC(c1ccc(F)cc1)c1ccc2ccccc2n1)C1CCN(CCOc2ccc(F)cc2)CC1` (stereo not given), the inhibition was -16.5% (inactive).
Turning to `CCOC(=O)[C@H]1[C@H]2COc3ccc(Br)cc3[C@@H]2N2C(=O)CN(Cc3ccco3)C(=O)[C@@]12C`, the inhibition is -14.4% (inactive).
For `CCOC(=O)C(=Cc1ccc(-n2cncn2)cc1)C(=O)OCC`, the inhibition was 24.5% (inactive).
Take `CCCCN1CC(COCc2ccccc2)Oc2cccc(NCc3cc(OC)c(OC)c(OC)c3)c2S1(=O)=O` (stereo not given): the inhibition is 13.4% (inactive).
As to `CC(C)CCn1cnc2c(sc3nc4c(cc32)CSC(C)(C)C4)c1=O`, the inhibition was -11.9% (inactive).
On to `Cc1ccc(-c2c3c(nc4sc(C(N)=O)c(N)c24)CCC3)cc1`, for which the inhibition is 34.5% (inactive).
Same read-out and setting: next, `O=[N+]([O-])c1ccc(Oc2ccc(F)cc2Br)c2ccncc12`: 50.2% (active).
For `COc1cc(/C=N/NC(=O)c2ccc(COc3cc(C)ccc3C(C)C)cc2)cc(OC)c1O`, the inhibition was 62.9% (active).
For `COc1ccccc1CNS(=O)(=O)c1ccc(-c2cc(C)no2)cc1`, the inhibition was -7.27% (inactive).
With `CCOc1ccc(-c2nc(CSCC(=O)NC3CCN(Cc4ccccc4)CC3)c(C)o2)cc1`, the inhibition was 19.7% (inactive).
Regarding `COC(=O)c1cc(=O)n(-c2ccccc2)c(=Nc2ccccc2)s1`, the inhibition was 24.4% (inactive).
Consider `CCC(=O)Nc1ccc2c(c1)C(=O)N(C)[C@@H]1CC[C@@H](CC(=O)NCc3ccc(OC)cc3)O[C@H]1CO2`, for which the inhibition was -9.9% (inactive).

The values above are taken from PubChem BioAssay.
